Test systems include NCI-H23 lung; NCI-H226 lung; NCI-H322M lung; HOP-62 NSCLC; NCI-H460 lung; HOP-92 NSCLC; NCI-H522 lung; A549/ATCC NSCLC; 786-0 renal; COLO 205 colon; DU-145 prostate; K-562 leukemia; MALME-3M melanoma; MDA-MB-231 breast; RXF 393 renal; SF-268 CNS; SF-295 CNS; SF-539 CNS; UACC-257 melanoma; M14 melanoma.
What all share (test): NCI-60 one-dose screen, 48 h (100 = growth as untreated, 0 = no growth, -100 = all killed)
Holding throughout (conditions): 10 µM unless noted

Each structure is given as a SMILES string. The panel holds about 83,000 compounds, 20% with a hit somewhere; the sample as a whole holds those more often.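 Each cell line was grown in a 96-well plate and treated with one concentration of compound for 48 hours. Values below 10 were considered active.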 Unmarked numbers belong to inactive results. The source made the active and inactive calls.

Consider `C=C(C)[C@@H]1CC[C@]2(CO)CC[C@]3(C)[C@H](CC[C@@H]4[C@@]5(C)CC[C@H](O)C(C)(C)[C@@H]5CC[C@]43C)[C@@H]12`, for which the growth is 25.9% with NCI-H23 lung; 37.5% in the assay on NCI-H226 lung; 68.9% in the assay with NCI-H322M lung; 43.2% in the assay with HOP-62 NSCLC; 31.4% in the assay on NCI-H460 lung; 36.4% in the assay with HOP-92 NSCLC. Further, the growth is 40.2% with NCI-H522 lung; -3.89% (active) in the assay with A549/ATCC NSCLC; -7.62% (active) in the assay on 786-0 renal; 52.5% in the assay with COLO 205 colon; 28.2% in the assay with DU-145 prostate; 24.3% in the assay on K-562 leukemia. Further, the growth in the assay on MALME-3M melanoma was 63%; in the assay with MDA-MB-231 breast, 4.46% (active); in the assay on RXF 393 renal, -50.7% (active); with SF-268 CNS, 54.6%; with SF-295 CNS, 71.4%; in the assay on SF-539 CNS, -33% (active). The growth in the assay with UACC-257 melanoma was 6.89% (active); in the assay on M14 melanoma it was 49.3%.

As for `N#C/C(=C\c1ccc2c(c1)OCO2)c1ccccc1`, the growth in the assay with NCI-H23 lung was 84%; with NCI-H226 lung it was 90.9%; with NCI-H322M lung it was 95.1%; with HOP-62 NSCLC, 67.3%; with NCI-H460 lung, 68.3%; in the assay on HOP-92 NSCLC it was 64.5%. Further, the growth was 52% in the assay with NCI-H522 lung; 71.9% in the assay on A549/ATCC NSCLC; 95.5% with 786-0 renal; 66.5% in the assay on COLO 205 colon; 106% with DU-145 prostate; 21.4% in the assay with K-562 leukemia. The growth with MALME-3M melanoma was 80.7%; in the assay on MDA-MB-231 breast, 66.8%; in the assay on RXF 393 renal, 83.6%; with SF-268 CNS, 86.4%; in the assay on SF-295 CNS it was 71.3%; with SF-539 CNS it was 80%. The results for the growth in the assay with UACC-257 melanoma and with M14 melanoma were 85.8% and 59%, respectively.

Regarding `COc1ccc(Nc2cc(Cl)ccc2C(=O)O)cn1`, the growth with NCI-H23 lung is 102%; in the assay with NCI-H226 lung, 103%; in the assay on NCI-H322M lung it was 128%; in the assay with HOP-62 NSCLC, 111%; with NCI-H460 lung, 113%; in the assay with HOP-92 NSCLC it was 101%. In addition, the growth was 100% with NCI-H522 lung; 103% in the assay with A549/ATCC NSCLC; 111% with 786-0 renal; 103% in the assay with COLO 205 colon; 110% in the assay with DU-145 prostate; 100% in the assay on K-562 leukemia. Besides, the growth with MALME-3M melanoma is 157%; in the assay on MDA-MB-231 breast it was 109%; with RXF 393 renal, 126%; in the assay on SF-268 CNS, 103%; in the assay with SF-295 CNS it was 138%; in the assay on SF-539 CNS, 105%. Further, the values for the growth in the assay with UACC-257 melanoma and in the assay with M14 melanoma were 40.3% and 102%, respectively.

For `COc1cc(CC#N)c([N+](=O)[O-])cc1OC`, the growth in the assay on NCI-H23 lung was 96%; in the assay on NCI-H226 lung, 105%; in the assay with NCI-H322M lung it was 105%; with HOP-62 NSCLC, 113%; with NCI-H460 lung, 106%; in the assay on HOP-92 NSCLC, 99.8%. Further, the growth was 102% in the assay with NCI-H522 lung; 102% in the assay on A549/ATCC NSCLC; 102% with 786-0 renal; 110% with COLO 205 colon; 109% in the assay on DU-145 prostate; 94.8% in the assay on K-562 leukemia. The growth in the assay on MALME-3M melanoma was 111%; with MDA-MB-231 breast, 99.9%; in the assay on RXF 393 renal, 112%; in the assay on SF-268 CNS it was 103%; with SF-295 CNS, 110%; in the assay on SF-539 CNS, 102%. Moreover, the values for the growth in the assay with UACC-257 melanoma and in the assay with M14 melanoma were 103% and 109%, respectively.

In the case of `Cc1cc2nc(C)c(C)nc2cc1C`, the growth was 93.7% in the assay with NCI-H23 lung; 84% in the assay on NCI-H226 lung; 118% with NCI-H322M lung; 92.5% in the assay on HOP-62 NSCLC; 101% with NCI-H460 lung; 63.8% with HOP-92 NSCLC. Also, the growth was 95.6% with NCI-H522 lung; 101% in the assay with A549/ATCC NSCLC; 103% with 786-0 renal; 98.7% in the assay on COLO 205 colon; 115% in the assay on DU-145 prostate; 119% in the assay with K-562 leukemia. For the same compound, the growth with MALME-3M melanoma was 109%; in the assay with MDA-MB-231 breast, 101%; in the assay on RXF 393 renal, 109%; with SF-268 CNS, 109%; with SF-295 CNS, 89%; with SF-539 CNS, 104%. The growth with UACC-257 melanoma was 97.8%; with M14 melanoma it was 108%.

As for `C=CCc1cc(OC)c(OC)c(OC)c1`, the growth in the assay on NCI-H23 lung is 95.6%; with NCI-H226 lung, 104%; in the assay with NCI-H322M lung it was 117%; in the assay on HOP-62 NSCLC, 104%; in the assay with NCI-H460 lung, 97.1%; in the assay with HOP-92 NSCLC it was 108%. The growth in the assay with NCI-H522 lung was 101%; in the assay on A549/ATCC NSCLC, 96.2%; in the assay on 786-0 renal, 108%; in the assay on COLO 205 colon it was 108%; in the assay with DU-145 prostate it was 102%; in the assay on K-562 leukemia, 105%. In addition, the growth in the assay on MALME-3M melanoma was 109%; in the assay with MDA-MB-231 breast, 99%; in the assay on RXF 393 renal it was 103%; in the assay with SF-268 CNS, 95.3%; in the assay with SF-295 CNS, 113%; in the assay with SF-539 CNS, 114%. Besides, the figures for the growth in the assay on UACC-257 melanoma and with M14 melanoma were 99.1% and 103%, respectively.

As to `CC1(C)C2CCC1(C)C1(C2)OCCS1` (stereo not given), the growth in the assay on NCI-H23 lung is 95.6%; in the assay with NCI-H226 lung it was 92.7%; in the assay on NCI-H322M lung, 99.6%; in the assay on HOP-62 NSCLC, 101%; in the assay on NCI-H460 lung, 106%; in the assay on HOP-92 NSCLC it was 102%. Further, the growth with NCI-H522 lung is 102%; in the assay with A549/ATCC NSCLC, 99%; in the assay with 786-0 renal, 97.4%; in the assay with COLO 205 colon, 118%; in the assay on DU-145 prostate, 103%; with K-562 leukemia, 96.5%. Moreover, the growth was 94.6% in the assay on MALME-3M melanoma; 100% in the assay on MDA-MB-231 breast; 96% in the assay on RXF 393 renal; 93.8% in the assay with SF-268 CNS; 92.2% with SF-295 CNS; 94.1% in the assay on SF-539 CNS. The growth in the assay with UACC-257 melanoma is 102%; with M14 melanoma it was 113%.

For `Cc1cc(C(=O)c2ccccc2)cc(C)c1O`, the growth with NCI-H23 lung was 98.2%; with NCI-H226 lung, 99.2%; in the assay on NCI-H322M lung, 101%; in the assay on HOP-62 NSCLC, 95.2%; in the assay with NCI-H460 lung it was 110%; in the assay on HOP-92 NSCLC it was 74.3%. In addition, the growth in the assay with NCI-H522 lung is 104%; in the assay on A549/ATCC NSCLC it was 102%; in the assay on 786-0 renal, 100%; with COLO 205 colon it was 103%; in the assay with DU-145 prostate it was 113%; in the assay with K-562 leukemia it was 94.7%. Also, the growth in the assay on MALME-3M melanoma was 94.1%; in the assay with MDA-MB-231 breast, 124%; with RXF 393 renal, 116%; in the assay with SF-268 CNS, 102%; with SF-295 CNS, 107%; in the assay with SF-539 CNS it was 90.4%. Besides, the growth in the assay with UACC-257 melanoma was 115%; in the assay with M14 melanoma it was 103%.

These data come from PubChem BioAssay (NCI).
